# In the library only some 2.9% were active in any assay of this set; here they are far more common.
# N-glyco inh: blocks N-linked glycosylation in D54 reporter cells | D54 ERlucT glycosylation luciferase reporter, 24 h; percent of 100 nM tunicamycin response | reporter increase, % at 12.5 µM | 360,000 tested, 0.23% active;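 active means mean luciferase reporter signal, scaled so untreated is 0 and the glycosylation-blocking control 100, at or above a set limit in every replicate; inconclusive means mean reaches the limit but not every replicate does; inactive means mean below the limit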;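 further: luciferase carries N-glycosylation sites so blocking glycosylation raises the light; 0% = median of neutral control wells and 100% = median of 100 nM tunicamycin wells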
# esBAF inh: inhibitors of esBAF chromatin remodeling in mouse ES cells; 350,000 tested, 2% active; AID 602393; reporter increase, % at 12.5 µM; Bmi1-luciferase knock-in reporter, 24 h; 100% = twice the neutral-well signal; in the data active means activation above about 40%; inconclusive means no clear call, values can overlap the other calls;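 further: 0% = median of the plate's neutral control wells and 100% = double that signal; a rise in the Bmi1 reporter signal indicates esBAF inhibition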
# MITF act: activators of MITF-driven TRPM1 promoter activity in SK-MEL-5 cells; SK-MEL-5 TRPM1-promoter luciferase, 24 h; % of positive control, neutral wells = 0; activation, % at 12.5 µM; 300,000 tested, 0.75% active; AID 588334;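 active means mean activation of at least 80% with every replicate also reaching 80%; inconclusive means mean reaches 80% but some replicate falls short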;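 further: 0% = neutral control wells and 100% = parthenolide positive control wells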
# PvdQ acylase: P. aeruginosa PvdQ acylase inhibition | purified PvdQ acylase, fluorescence plate reader | inhibition, % at 10 µM | 340,000 tested, 0.063% active; in the data active means inhibition above about 30%, passing the limit was not always enough; inconclusive means no clear call, values can overlap the other calls;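 further: 0% = vehicle neutral wells and 100% = reference inhibitor wells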
# Wnt act: Wnt/beta-catenin pathway activation. Wnt/beta-catenin reporter cell assay, activator, plate reader. activation, % at 9.35 µM. 300,000 tested, 1.2% active. AID 743398; in the data active means activation above about 30%, passing the limit was not always enough; inconclusive means no clear call, values can overlap the other calls;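 further: 0% = neutral control wells and 100% = positive control wells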
# Vif imaging: blocks HIV Vif function; inhibition, % at 7.49 µM; HEK293T cells, Vif self-association by quenched fluorescence, imaging, 24 h; 340,000 tested, 0.35% active; in the data active means inhibition above about 50%, passing the limit was not always enough; inconclusive means no clear call, values can overlap the other calls; inactive means below about 31%
# Numbers without * were called inactive; ? = inconclusive; / = no result shown.
SMILES,N-glyco inh,esBAF inh,MITF act,PvdQ acylase,Wnt act,Vif imaging
COc1ccc(C)cc1S(=O)(=O)Nc1cccc(-c2ccc(N3CCCCCC3)nn2)c1,-1,?,14,0,6,-8
CO[C@@H]1CN(C)C(=O)c2cc(NC(=O)NC(C)C)ccc2OC[C@H](C)N(CC2CC2)C[C@H]1C,/,-3,/,/,/,/
Cc1ccc(CNC(=O)CCC(=O)c2cccs2)cc1,-1,0,-6,-7,/,-3
COc1ccc(N(C(=O)Cn2cnc3ccccc32)C(C(=O)NC2CCCCC2)c2ccccc2)cc1 (stereo unspecified),1,-3,4,-13,56*,-1
COc1ccccc1CNC(=O)C[C@@H]1CC[C@H]2[C@@H](COC[C@@H](O)CN2C(=O)Nc2ccccc2)O1,/,6,/,/,/,/
CN(C)C=NC(=O)c1cc(C(=O)c2ccc(C(C)(C)C)cc2)c[nH]1,-7,/,86*,2,15,-3
Cc1nc2cc(-c3ccccc3)nn2c(N)c1-c1ccccc1,-14,-7,33,-9,6,2
Cc1ccc(Cc2c(-c3ccccc3)nc3cc(C)ccn23)cc1,-3,42*,/,/,1,5
O=C(Nc1ccccc1)Nc1ccccc1,-1,49*,60,12,0,-6
COc1ccc(S(=O)(=O)Nc2cccc3c2O[C@@H](CN(C)S(=O)(=O)c2cn(C)cn2)[C@H](C)CN([C@@H](C)CO)C3=O)cc1,/,1,/,/,/,/
Cc1noc(C(=O)Nc2cccc(Cl)c2)c1Cl,2,56*,57,6,4,-10
CCC(=O)Nc1ccc(C(=O)OCc2ccccc2Cl)cc1,-5,?,121*,-12,/,5
O=C(NC(=S)Nc1nc(-c2ccc([N+](=O)[O-])cc2)cs1)c1ccco1,-2,54*,23,-16,18,-6
Cc1ccc(-c2c(C(=O)N/N=C/c3cccs3)nnn2-c2nonc2N)cc1,2,-2,-1,9,/,15
Nc1nc(CSCCO)nc(Nc2ccccc2)n1,3,21,2,-9,/,/
C(=N\NCc1ccccc1)/c1ccc2ncccc2c1,-6,/,/,/,31*,6
CCCCCCC(=O)N(O)C1CC(=O)N(c2ccc(Br)cc2)C1=O (stereo unspecified),68*,-10,/,3,3,4
CCC(=O)Nc1ccc2c(c1)OC[C@@H](C)N(C(=O)CN(C)C)C[C@@H](C)[C@@H](OC)CN(C)C2=O,/,-2,/,/,/,/
COc1ccccc1CNc1ncnc2c1cnn2-c1ccccc1,-1,71*,43,-14,11,-29
O=C1N=C(N2CCOCC2)S/C1=C1\C(=O)N(Cc2ccccc2)c2ccccc21,4,52*,74,15,6,-1
CC(=O)Nc1ccc(-c2csc(NCc3ccco3)n2)cc1,-1,/,123*,-11,/,-5
COCCNc1oc(-c2ccc(F)cc2)nc1C#N,1,24,27,-18,6,-1
Cc1ccc(CONC(=O)c2ccc(Cl)cc2)cc1,-2,28,67,-17,34*,-12
C[C@@H]1CN([C@H](C)CO)C(=O)Cc2cc(NC(=O)Cn3cnnn3)ccc2O[C@H]1CN(C)S(=O)(=O)c1cn(C)cn1,/,-1,/,/,/,/
CC(=O)Nc1ccc(/C=C/C(=O)c2ccc3c(c2)OCCO3)cc1,?,3,2,-5,3,56*
SMILES,N-glyco inh,esBAF inh,MITF act,PvdQ acylase,Wnt act,Vif imaging
CCOc1ccc(NC(=O)c2ccccc2OCC(=O)c2ccccc2)cc1,-5,44*,/,-7,/,5
Oc1ccccc1/C=N/Nc1ccccc1,1,?,70,-9,4,-8
c1ccc(OCCNc2ccn3nc(-c4cccs4)cc3n2)cc1,13,64*,/,/,-2,-4
O=C(NCc1ccco1)c1sc2ccccc2c1Cl,0,49*,48,-20,/,/
Nc1c(C(=O)Nc2ccccc2Cl)nnn1-c1ccc2c(c1)OCCO2,-9,32,132*,-14,18,3
O=C(NC(=O)c1csnn1)Nc1ccccc1Cl,0,50*,72,-16,24,-2
CCOc1ccc(NC(=O)c2ccc(CC)s2)c([N+](=O)[O-])c1,-2,50*,79,1,5,-4
CC(=O)NNc1nc(-c2ccc(NC(C)=O)cc2)cs1,1,/,5,-1,-8,2
C[C@H](CO)N1C[C@H](C)[C@@H](CN(C)Cc2ccc(C(=O)O)cc2)Oc2ccc(NC(=O)Nc3ccc(C(F)(F)F)cc3)cc2CC1=O,/,-7,/,/,/,/
Cc1ccc(Nc2nc(-c3ccncc3)cs2)cc1,-14,/,88*,0,43*,-2
Cc1ccc(NCCN(C)C)c2c(=O)c3cc(O)ccc3sc12,62*,/,-93,-6,3,-4
C[C@H](CO)N1C[C@H](C)[C@H](CN(C)C(=O)C2CCCCC2)Oc2ncc(-c3ccccc3)cc2C1=O,/,-6,/,/,/,/
COc1ccc(NC(=O)CC2SC(=NCC3CCCO3)NC2=O)cc1 (stereo unspecified),2,/,-3,-6,-1,-27
Cc1ccc(S(=O)(=O)Nc2cccc3c2O[C@@H](CN(C)C(=O)NC(C)C)[C@@H](C)CN([C@@H](C)CO)C3=O)cc1,/,-1,/,/,/,/
CCOC(=O)Nc1nnc(-c2ccc(OC)cc2)s1,0,79*,40,-8,/,10
COC(=O)c1sccc1NC(=O)c1ccc(Cl)s1,2,-18,-13,-11,-1,12
Cc1ccc(N/N=C(\C#N)C(N)=S)c(C)c1,-1,/,8,7,/,1
Cc1ccc(S(=O)(=O)Nc2cccc(-c3ccc(N4CCCCCC4)nn3)c2)cc1C,-7,46*,58,9,13,-4
CN1CCN(C(=O)C[C@@H]2C[C@@H]3c4cc(NC(=O)Nc5ccc(C(F)(F)F)cc5)ccc4O[C@@H]3[C@H](CO)O2)CC1,/,-2,/,/,/,/
CN(C)C(=O)[C@@H]1[C@@H](CO)[C@@H]2Cn3c(ccc(-c4ccc(F)cc4)c3=O)[C@@H]2N1C(=O)c1ccccn1,/,0,/,/,/,/
c1ccc(Nc2nc3ccccc3o2)cc1,-7,17,34,-17,/,/
O=C1CSC(=S)N1N=Cc1ccccc1O,2,/,9,-8,8,3
CC(C)(C)c1ccc(C(=O)CS(=O)(=O)c2ccccc2)cc1,-10,9,108*,-6,/,-5
CNc1cc(-c2ccc(OC)nc2)ncn1,0,50*,/,/,20,-6
Cc1cc(/C(N)=N/OC(=O)c2ccc(Cl)cc2)no1,-4,45,/,26,0,/
Fc1ccccc1-c1nc(-c2ccccc2)no1,-13,-4,-3,-7,46*,/
CCCOC(=O)Nc1nc2ccccc2o1,1,18,22,2,37*,4

# Screening data (PubChem BioAssay)
